TRHR agonist: agonists of human TRH receptor. P34981. TRHR cells, calcium flux fluo-8, FDSS agonist mode. activation, % at 2 µM. actives 0.18% (n = 360,000). AID 493084; note: 0% is about no effect
Target sequence (P34981 whole entry, looked up): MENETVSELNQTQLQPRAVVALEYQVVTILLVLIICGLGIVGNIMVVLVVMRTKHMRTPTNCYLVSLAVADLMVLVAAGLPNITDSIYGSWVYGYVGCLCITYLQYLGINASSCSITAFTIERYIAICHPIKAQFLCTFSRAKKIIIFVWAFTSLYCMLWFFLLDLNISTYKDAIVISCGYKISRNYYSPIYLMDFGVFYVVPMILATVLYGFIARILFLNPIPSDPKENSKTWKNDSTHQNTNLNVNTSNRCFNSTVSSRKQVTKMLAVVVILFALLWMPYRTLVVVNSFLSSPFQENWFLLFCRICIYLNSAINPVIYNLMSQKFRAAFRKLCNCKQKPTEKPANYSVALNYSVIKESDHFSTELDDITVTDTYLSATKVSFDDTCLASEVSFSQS
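Steps: seed TRHR cells overnight; add fluo-8 no-wash Ca dye, RT 30 min–1.5 h; record 10 s baseline; pin-transfer compounds; monitor fluorescence 1 cycle/s for the agonist window. Calcium increases flag candidate agonists.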
D1 potentiator: potentiators of human D1 dopamine receptor; P21728; HEK293 TREx D1 cells, calcium flux, dopamine EC20 potentiation; potentiation, % at 10 µM; actives 0.036% (n = 360,000); AID 504651; in the data active = potentiation above about 30%; note: 0% is about no effect
D1 ag: agonists of human D1 dopamine receptor | P21728 | HEK293 T-REx D1 cells, calcium flux, agonist mode | activation, % at 2 µM | actives 1% (n = 360,000) | AID 504660; note: 0% is about no effect
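Agonism was scored from calcium flux recorded over 180 s (1 read/s) after pintool compound addition, following a 10-cycle baseline. Cells were inducible force-coupled HEK293 TREx D1, plated overnight at 30 C and loaded with no-wash calcium dye.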
D1 antagonist: antagonists of human D1 dopamine receptor; activity change, negative = inhibition, % at 10 µM; HEK293 TREx D1 cells, calcium flux, dopamine EC80; stronger effect = lower value; P21728; actives 3.2% (n = 360,000); in the data active = activity change below about -30%; note: % is set by controls: 0 for no effect and ±100 for the full control effect
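After overnight tetracycline induction at 30 C, force-coupled D1 HEK293 cells took up a no-wash calcium dye at room temperature. Compounds were added and monitored 180 s, and the response to EC80 dopamine was then recorded.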
TRHR enhancer: allosteric enhancers of human TRH receptor; P34981; TRHR cells, fluo-8 calcium fluorescence, EC20 TRH enhancement; enhancement, % at 2 µM; actives 0.66% (n = 360,000); in the data active = enhancement above about 30%; note: 0% is about no effect
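TRHR-expressing cells loaded with fluo-8 calcium dye were read kinetically (ex 480/em 530) during compound addition, then stimulated with an EC20 of TRH (10 nM final). Enhancement of the Gq-mediated intracellular calcium response was scored.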
Active calls of the source: *; . = no result given. Rows were chosen to be rich in hits. Some 4.6% of all compounds tested hit in one or more screens of this group. Cut-off read from the data, not from the text of the source, unless noted: active = activation above about 30%; inactive = the rest.

SMILES | TRHR agonist | D1 potentiator | D1 ag | D1 antagonist | TRHR enhancer
COc1ccccc1CNC(=O)C1CCN(C(=O)N(C)C)CC1 | 0.4 | -2.2 | 2.0 | -38.1* | 12.5
CCN1CCN(c2ccc(NC(=O)COc3ccccc3Cl)cc2)CC1 | 1.5 | -15.5 | 9.2 | -42.0* | -3.0
O=C1C2CCCCN2C(=O)N1CCCCN1CCN(c2cccc(Cl)c2)CC1 (stereo unspecified) | 0.9 | -21.9 | 1.8 | -39.4* | 31.8*
O=C(COc1ccccc1Cl)N1CCc2ccccc2C1 | -0.2 | 0.9 | 1.6 | 9.5 | -5.1
CC(O)C(O)C(O)C(O)C1NCCS1 (stereo unspecified) | -0.4 | 1.2 | 0.3 | -65.9* | -1.2
Cc1ccc(S(=O)(=O)NCc2ccccc2)cc1 | -1.2 | 9.5 | 3.3 | -17.6 | -12.1
COc1ccc(CCn2cc(C#N)c(=O)[nH]c2=O)cc1OC | 0.6 | -3.5 | -0.4 | 20.4 | 37.6*
CCOc1ccc2nc(N3CCCC(C(=O)Nc4ccccc4CC)C3)sc2c1 (stereo unspecified) | 0.0 | -1.3 | -0.7 | 16.1 | 10.1
CCS(=O)(=O)N1CCC(C(=O)NCc2ccc(F)cc2Cl)CC1 | 0.0 | -4.5 | 2.1 | 1.8 | 0.4
CC1(C)CC(=NO)CC(C)(C)N1 | -0.1 | 0.8 | 2.9 | -32.2* | 3.3
O=C(COC(=O)c1ccco1)Nc1nc2ccc([N+](=O)[O-])cc2s1 | -0.2 | -13.4 | 9.2 | -51.6* | -6.7
COc1ccc(N2CC(NC(=O)COc3ccc4ccccc4c3)CC2=O)cc1 (stereo unspecified) | -0.3 | -2.9 | 7.6 | . | -1.6
CCOc1ccccc1N(CC(=O)Nc1ccc(OC)c(Cl)c1)S(=O)(=O)c1ccccc1 | 0.4 | -3.4 | 2.4 | 1.9 | -9.2
O=C(COc1ccc(Cl)cc1)NCc1nnc(SCC(=O)Nc2ccccc2)o1 | -0.1 | 1.9 | -0.7 | 0.1 | -2.8
CCC(=O)c1ccc(OCC(=O)OCC(=O)NCCC2=CCCCC2)cc1 | -0.3 | -5.1 | 8.0 | -30.9* | -4.1
NS(=O)(=O)c1ccc(NC(=O)CSc2n[nH]c(=O)n2Cc2ccccc2)cc1 | 1.4 | -0.1 | 5.4 | 6.1 | -1.8
COc1ccc(CN(C(=O)c2snc(C(N)=O)c2N)C(C(=O)NC2CCCC2)c2ccc(OC)c(OC)c2)cc1 (stereo unspecified) | 0.2 | 2.9 | 2.9 | -4.6 | 14.7
CCS(=O)(=O)NCCc1csc(-c2ccccc2)n1 | 0.0 | 0.3 | 1.6 | 1.2 | 12.3
Cc1ccc(OCC(=O)OCCN2C(=O)c3ccccc3C2=O)cc1C | -0.3 | 0.1 | 1.2 | 3.6 | -3.2
O=C(Cc1ccc(F)cc1)NC1CCSC1=O (stereo unspecified) | 0.0 | -1.5 | 3.4 | -33.1* | -1.0
O=C(COC(=O)/C=C/c1ccc(C(F)(F)F)cc1)NC1CCCC1 | 0.1 | -7.6 | 5.4 | -49.1* | -4.6
O=C(NCc1ccccc1Cl)C1CCN(S(=O)(=O)Cc2ccccc2)CC1 | -0.5 | -3.1 | 0.4 | 2.7 | -0.5
Cn1c(=O)n(C)c2cc(NS(=O)(=O)c3ccc4c(c3)CCCC4)ccc21 | -0.4 | -4.3 | 7.2 | -33.5* | 1.0
CC(C)OP(=O)(c1ccc(N(C)C)cc1)C(Nc1ccccc1)c1cccnc1 (stereo unspecified) | 0.5 | -8.0 | 0.9 | -31.1* | -1.9
O=C(NCCc1ccccn1)C1CCN(S(=O)(=O)c2ccc(Cl)cc2)CC1 | 0.5 | -1.1 | 3.2 | -15.7 | 10.2
SMILES | TRHR agonist | D1 potentiator | D1 ag | D1 antagonist | TRHR enhancer
CCc1ccc(NC(=O)CSc2nc3ccccc3c(=O)n2CCCN2CCC(C)CC2)cc1 | 0.5 | 2.5 | 13.7 | 9.1 | -3.3
Cc1cccc(OCC(=O)Nc2ccc(N3CCN(C(=O)c4ccccc4)CC3)cc2)c1 | 0.3 | -4.5 | 17.1 | -18.5 | -2.6
O=C(Nc1ccc(Cc2ccncc2)cc1)c1ccc(Cl)c([N+](=O)[O-])c1 | -0.1 | -6.4 | 8.1 | -33.7* | 1.3
CC1CCCC(C)N1CC(O)COc1c(F)cc(Br)cc1F (stereo unspecified) | 0.0 | -13.8 | 6.3 | -52.1* | 2.0
CC(C)(C)NC(=O)CCc1nnc(Cc2c[nH]c3ccccc23)o1 | -0.6 | -3.4 | 2.7 | -50.6* | -9.9
CCN1C(=NCc2ccccc2)N[C@@H](c2ccccc2)[C@H](C(=O)OC)[C@H]1C | 0.4 | 1.6 | 0.9 | -4.2 | -4.2
NS(=O)(=O)c1ccc(CCNC(=O)CNCCc2ccc(C(F)(F)F)cc2)cc1 | 0.7 | -0.3 | -0.5 | 6.8 | 1.8
Cc1ccc2c(c1)c1c(c(=O)n(-c3ccccc3C)c(=O)n1CC(=O)c1ccc(Cl)cc1)n2C | -0.3 | -1.9 | 3.7 | -32.4* | 1.6
CCOC(=O)CCCCC(=O)c1[nH]c(=O)[nH]c1CSc1nnc2c3cc(Br)ccc3n(C)c2n1 | -0.5 | -1.4 | 2.9 | -33.3* | 1.1
CCOC(=O)c1sc(=S)n(Cc2ccccc2)c1C | -0.2 | -0.5 | 6.5 | -30.6* | -8.1
COc1ccc(Sc2ncnc3onc(C)c23)cc1 | 0.6 | -2.6 | -0.9 | -42.5* | -0.5
CCc1nnc(NC(=O)C2=NN(C3CCS(=O)(=O)C3)C(=O)CC2)s1 (stereo unspecified) | 0.4 | -2.1 | 2.9 | -2.3 | 12.5
CCCCCCCCCCOC(=O)Cn1c(COc2ccccc2)[n+](C)c2ccccc21 | 1.0 | -9.8 | 124.1* | -41.8* | -1.2
Cc1ccc(-n2c(C)nn(-c3ncc(C(F)(F)F)cc3Cl)c2=O)cc1 | -0.1 | -5.3 | 0.1 | -46.9* | -3.2
Cc1cnc2c(c1SCC(=O)NCc1ccccc1Cl)c(=O)n(C)c(=O)n2C | -0.1 | -0.2 | -2.5 | . | -1.8
CCOc1ccccc1CNC(=O)c1cn(-c2ccc(OC)cc2)c(=O)c2ccccc12 | 0.2 | -4.1 | 0.7 | -12.2 | 3.7
C=CCn1c(N)cc(=O)nc1SC(C)C(=O)Nc1ccc(C(=O)OCC)cc1 (stereo unspecified) | -0.1 | -3.3 | 4.1 | -35.3* | -3.6
O=C(NC(NNc1ccc([N+](=O)[O-])cc1)(C(F)(F)F)C(F)(F)F)c1ccc(Cl)cc1 | 4.2 | -9.8 | 30.6* | -54.2* | -2.7
CCN(C(=O)CSc1nc2ccccc2n1CC(=O)NCc1ccc(OC)cc1)c1ccccc1 | -1.2 | 3.0 | 35.4* | -1.9 | -0.9
CCC(C)(C)NC(=O)C1CCC(CNS(=O)(=O)c2ccc3c(c2)CC(C)N3C(C)=O)CC1 (stereo unspecified) | 0.1 | -4.6 | 5.6 | -5.2 | 2.6
CC[C@H](C)[C@@H]1NC(=O)c2cc([N+](=O)[O-])cc(I)c2NCC[C@@H](C(N)=O)NC(=O)[C@H](CCCN=C(N)N)NC1=O | -0.5 | -1.9 | -3.3 | 11.4 | 6.5
CC(C)(C)CN1C(N)=NC[C@@H]1Cc1ccc(O)cc1 | -0.5 | -0.3 | 1.9 | -44.8* | -5.1

Compound activity as filed in PubChem BioAssay.
